Most compounds without a hit are left out; they make up all but 19% or so of the library.
BCR signal inh: qHTS Assay to Find Inhibitors of Chronic Active B-Cell Receptor Signaling | ABC-DLBCL IkBa-CBG/CBR reporter, luminescence ratio, 4 h | Potency, µM (highest dose often 46.1 µM), hits mostly inhibitors | 340,000 tested, 0.05% active | AID 493014, 2011; active = well fitted inhibition curve with a large enough effect in the signal ratio, with a control signal flat, not every such curve was filed as active; inconclusive = small, poorly fitted or top-dose-only effect, or effect the other way, or a change in a side signal; the % refers to the signal ratio
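Compounds up to 46 uM were incubated four hours with TMD8 cells whose green CBG68 luciferase is fused to IkappaBalpha; red CBR luminescence normalised the signal, and concentration-effect curves were fitted to fusion, red and ratio data.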
TDP1 cell CPT: qHTS for Inhibitors of human tyrosyl-DNA phosphodiesterase 1 (TDP1): qHTS in cells in presence of CPT; chicken DT40 Tdp1-/-;hTDP1 cells + 20 nM CPT, ATP luminescence, 48 h; Potency, µM (titrated, usually from 46.2 µM), hits mostly inhibitors; AID 686979, 2013; 420,000 tested, 12% active; note: nearly all actives have a fitted effect of over 55% in size
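Chicken DT40 Tdp1-/- cells stably complemented with human TDP1 were seeded at 400 cells/well in medium containing 20 nM camptothecin, exposed to pin-transferred compounds, and grown at 37 °C for at least 48 hr. Viability was read as ATP luminescence.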
IL-1B inflam inh: qHTS for Inhibitors of Inflammasome Signaling: IL-1-beta AlphaLISA Primary Screen; activity change, % at 57.5 µM; THP-1 LPS/ATP IL-1B secretion, AlphaLISA, 16 h; active compounds read low; 360,000 tested, 4.7% active; in the data active = activity change below about -50%; inconclusive = mostly about -30% to -49%
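Secreted IL-1B measured by AlphaLISA bead assay after 16 h compound exposure of THP-1 cells; compounds (final up to 57.5 uM) added 1 h before LPS (250 ng/mL) and ATP (1.25 mM) stimulation; lower signal means less secretion.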
SW480 rereplic: A quantitative high throughput screen for small molecules that induce DNA re-replication in SW480 colon adenocarcinoma cells. SW480 DNA re-replication, Hoechst DNA content imaging, 48 h. Potency, µM (titrated, usually from 46.1 µM), usual class: activators. 340,000 tested, 1.8% active; note: nearly all actives have a fitted effect of over 55% in size
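DNA re-replication was detected as more nuclei of elevated Hoechst intensity after 48 hr exposure to compound (23 nL pinned per well of 250 cells).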
DT40 TDP1 no CPT: qHTS for Inhibitors of human tyrosyl-DNA phosphodiesterase 1 (TDP1): qHTS in cells in absence of CPT | DT40 Tdp1-/- hTDP1 cells, no CPT, ATP luminescence, 48 h | Potency, µM (titrated, usually from 46.2 µM), hits mostly inhibitors | 420,000 tested, 15% active; note: nearly all actives have a fitted effect of over 55% in size
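Camptothecin absent (DMSO only). Human TDP1-complemented DT40 knockout cells, 400 cells/well, 37 °C for minimum 48 hr; ATP measured via CellTiter-Glo, 30 min dark incubation, luminescence.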
MCF10A rereplic: A quantitative high throughput screen for small molecules that induce DNA re-replication in MCF 10a normal breast cells; AID 624296, 2012; MCF 10A DNA re-replication, Hoechst nuclear intensity, 48 h; Potency, µM (titrated, usually from 46.1 µM), usual class: activators; 350,000 tested, 2.9% active; note: nearly all actives have a fitted effect of over 50% in size
A number is an active result. Unless noted, calls come from the whole dose curve; as a rule, active = well fitted curve in the direction sought with a large enough effect; inconclusive = small, poorly fitted or top-dose-only effect, or another doubt; inactive = no such curve, though single readings can be large; an effect the other way counts as inactive or inconclusive.

For COc1ccc(C(=O)Nc2ccc3oc(-c4ccc5ccccc5c4)nc3c2)cc1Br the results were TDP1 cell CPT 18µM and DT40 TDP1 no CPT 18µM.
For CN(C)c1ccc(-c2nc3cc(N)ccc3o2)cc1 the results were BCR signal inh inconclusive, TDP1 cell CPT inactive, IL-1B inflam inh inactive, SW480 rereplic inconclusive, DT40 TDP1 no CPT inactive and MCF10A rereplic inconclusive.
For CCSc1nc2c([nH]c3ccccc32)c(=O)n1-c1ccc(OC)cc1 the results were TDP1 cell CPT inactive and DT40 TDP1 no CPT inactive.
`CCc1ccccc1N(C)C(=O)Nc1cn(CC(C)C)c(=O)c2ccccc12` gave TDP1 cell CPT 15µM and DT40 TDP1 no CPT 23µM.
`Nc1nc(CSc2ccccc2)nc(N2CCCCC2)n1` gave BCR signal inh inconclusive, TDP1 cell CPT inactive, IL-1B inflam inh inactive, SW480 rereplic inactive, DT40 TDP1 no CPT inactive and MCF10A rereplic inactive.
`CCc1nc2ccc(C(=O)Nc3cccc(OCC(=O)N(C)C)c3)cn2c1N(C)Cc1cc2ccccc2s1` gave TDP1 cell CPT 16µM, IL-1B inflam inh inactive and DT40 TDP1 no CPT 16µM.
`Cc1ccc(C)c(Cn2nc(-c3ccccc3)ccc2=O)c1` gave BCR signal inh inconclusive, TDP1 cell CPT inconclusive, IL-1B inflam inh -75, SW480 rereplic inconclusive, DT40 TDP1 no CPT inconclusive and MCF10A rereplic inactive.
`CC1Cc2ccccc2N1C(=O)CSc1nnc(N)s1` (stereo not drawn) gave BCR signal inh inactive, TDP1 cell CPT inactive, IL-1B inflam inh inactive, SW480 rereplic inactive, DT40 TDP1 no CPT inactive and MCF10A rereplic inactive.
For CCC(=O)NC(C)c1cc(Cl)c2cccnc2c1O (stereo not drawn) the results were BCR signal inh inactive, SW480 rereplic inconclusive and MCF10A rereplic inconclusive.
N#C/C(=C\Nc1ccc2cn[nH]c2c1)c1nc(-c2ccccc2)cs1 was read as BCR signal inh inactive, TDP1 cell CPT inconclusive, IL-1B inflam inh inactive, SW480 rereplic inactive, DT40 TDP1 no CPT 16.4µM and MCF10A rereplic 16.4µM.
Screening Cc1cccc(C(=O)Nc2nnc(S(=O)(=O)N(C)c3ccccc3C)s2)c1 returned TDP1 cell CPT inactive and DT40 TDP1 no CPT inactive.
Screening c1ccc(OCCNc2nc(NCC3CC3)nc3cc(-c4ccccc4)sc23)cc1 returned TDP1 cell CPT 5.8µM, IL-1B inflam inh -106 and DT40 TDP1 no CPT 5.8µM.
`COc1cc(/C=C2\SC(=S)N(N3CCOCC3)C2=O)ccc1O` gave BCR signal inh inactive, TDP1 cell CPT inactive, IL-1B inflam inh inactive, SW480 rereplic inactive, DT40 TDP1 no CPT inactive and MCF10A rereplic inactive.
For CC(=O)Oc1ccc(-c2csc(Nc3ccccn3)n2)cc1 the results were TDP1 cell CPT 16.4µM, IL-1B inflam inh inactive and DT40 TDP1 no CPT 7.31µM.
CNC(=O)c1c(NC(=O)CS(=O)(=O)c2ccc(Cl)cc2)sc(C)c1C was read as BCR signal inh inconclusive, TDP1 cell CPT 9.2µM, IL-1B inflam inh inactive, SW480 rereplic inactive, DT40 TDP1 no CPT inconclusive and MCF10A rereplic inactive.
Cn1cccc1C(=O)Nc1nc(-c2ccccn2)cs1 was read as BCR signal inh inconclusive, TDP1 cell CPT 2.59µM, IL-1B inflam inh inactive, SW480 rereplic inconclusive, DT40 TDP1 no CPT 4.11µM and MCF10A rereplic inactive.
Cc1cc(S(=O)(=O)NCc2ccncc2)c(C)cc1Br was read as BCR signal inh inactive, TDP1 cell CPT 8.2µM, IL-1B inflam inh inactive, SW480 rereplic inactive, DT40 TDP1 no CPT 5.8µM and MCF10A rereplic inactive.
Screening COc1cc2c(NC3CCN(C)CC3)nc(N3CCCN(C)CC3)nc2cc1OCCCC(C)C returned TDP1 cell CPT 1.1µM and DT40 TDP1 no CPT 1.1µM.

Compound activity deposited in PubChem BioAssay by National Center for Advancing Translational Sciences (NCATS).
